Test results taken from PubChem BioAssay (Tox21).
Inconclusive results are not listed. Calls of active or inactive are those of the source. Unless noted, calls come from the whole dose curve.

Assays:
[1] = Nuclear factor erythroid 2-related factor 2/antioxidant responsive element (Nrf2/ARE) small molecule agonists: qHTS cell viability counter screen in human keratinocytes (AID 1919968; active = well fitted curve in the direction sought with a large enough effect in the repeat runs; an effect the other way counts as inactive or inconclusive; note: nearly all actives have a fitted effect of over 55% in size; note: potency is the fitted concentration of half-maximal effect)
Outline: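 After a 5 h attachment period, ARE-reporter keratinocytes were dosed with compounds in DMSO and then cultured 23 h at 37 C. Cell viability came from CellTiter-Fluor signal read after a further 1 h.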

[2] = Nuclear factor erythroid 2-related factor 2/antioxidant responsive element (Nrf2/ARE) small molecule agonists: luciferase reporter gene qHTS assay in human keratinocytes (AID 1919969); note: nearly all actives have a fitted effect of over 35% in size; note: potency is the fitted concentration of half-maximal effect
[3] = biological target: Gonadotropin-releasing hormone receptor (Homo sapiens) (UniProt P30968); experiment: Human gonadotropin-releasing hormone receptor (GnRHR) small molecule agonists, calcium flux assay in GnRHR-HEK293 cells (AID 1920063); note: nearly all actives have a fitted effect of over 35% in size
Chain of Gonadotropin-releasing hormone receptor (Homo sapiens) (P30968 whole entry, looked up): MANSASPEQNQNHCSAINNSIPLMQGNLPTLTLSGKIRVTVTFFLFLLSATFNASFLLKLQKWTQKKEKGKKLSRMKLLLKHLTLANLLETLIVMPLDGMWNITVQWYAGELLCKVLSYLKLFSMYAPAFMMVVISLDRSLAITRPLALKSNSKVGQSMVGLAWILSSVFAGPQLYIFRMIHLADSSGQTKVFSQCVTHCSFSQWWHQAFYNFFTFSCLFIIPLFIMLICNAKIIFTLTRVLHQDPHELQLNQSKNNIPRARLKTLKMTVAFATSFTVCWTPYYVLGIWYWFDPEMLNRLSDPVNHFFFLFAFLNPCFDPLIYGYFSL
Outline: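 We seeded human GnRHR-expressing HEK293 cells for 18 hours, loaded them with calcium dye for an hour at 37 C, added test compounds, and recorded fluorescence intensity kinetically for three minutes.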

[4] = biological target: KiSS-1 receptor (Homo sapiens) (UniProt Q969F8); experiment: Human kisspeptin (KISS1R) small molecule agonists, calcium flux assay in KISS1R-HEK293 cells (AID 1920064; active = well fitted curve in the direction sought with a large enough effect in the repeat runs; an effect the other way counts as inactive or inconclusive)
Chain of KiSS-1 receptor (Homo sapiens) (Q969F8 whole entry, looked up): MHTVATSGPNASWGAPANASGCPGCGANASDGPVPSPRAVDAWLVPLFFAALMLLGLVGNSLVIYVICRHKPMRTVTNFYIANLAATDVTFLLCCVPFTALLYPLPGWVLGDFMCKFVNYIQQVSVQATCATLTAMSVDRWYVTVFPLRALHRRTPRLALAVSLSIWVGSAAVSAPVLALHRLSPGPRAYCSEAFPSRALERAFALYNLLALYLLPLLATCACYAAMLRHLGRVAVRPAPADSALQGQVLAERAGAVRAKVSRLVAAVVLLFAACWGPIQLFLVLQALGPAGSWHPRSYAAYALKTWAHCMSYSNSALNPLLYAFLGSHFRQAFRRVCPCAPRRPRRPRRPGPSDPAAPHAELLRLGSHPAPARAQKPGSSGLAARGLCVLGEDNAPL
Outline: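 Kinetic calcium assay, 1 s sampling over 3 min at Ex/Em 480/540, in HEK293 cells engineered with human KISS1R; compounds delivered in DMSO after 1 h dye loading.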

[5] = G protein-coupled receptor (GPCR) small molecule agonists, calcium flux assay: HEK293 wild type cell line counter screen (AID 1920065)
Outline: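 Calcium-sensitive dye, loaded 1 h at 37 C into cells cultured 18 h, reports compound-evoked calcium release as fluorescence (Ex/Em 480/540), measured over 3 min. Agonist mode; 15-point titrations, triplicate.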

[6] = p53 small molecule agonists, cell-based qHTS assay with human liver microsomes (AID 1963577)
Outline: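 p53RE-bla cells, 4,000/well, compound added after 5 h, with human liver microsomes 0.5 mg/mL and NADPH 0.5 mg/mL final; 16 h at 37 C, then LiveBLAzer 2 h RT, fluorescence.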

[7] = p53 small molecule agonists, cell-based qHTS assay with rat liver microsomes (AID 1963578)
Outline: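 p53RE-bla cells, 4,000/well, pre-incubated 5 h, then given compounds plus rat liver microsomes (0.5 mg/mL final) and NADPH (0.5 mg/mL final). Incubation 16 h at 37 C; beta-lactamase reporter read by LiveBLAzer fluorescence after 2 h at room temperature.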

[8] = p53 small molecule agonists, cell-based qHTS assay with human liver microsomes: qHTS cell viability counter screen (AID 1963579); note: nearly all actives have a fitted effect of over 45% in size
Outline: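 p53RE-bla cells, 4,000/well, dosed 5 hours after plating, with human liver microsomes (0.5 mg/mL final) plus NADPH (0.5 mg/mL final), 16 hours at 37 C. Viability read as CellTiter-Glo luminescence after 30 min at room temperature.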

[9] = p53 small molecule agonists, cell-based qHTS assay: qHTS cell viability counter screen (AID 1963581); note: nearly all actives have a fitted effect of over 45% in size
Outline: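 Following 5 h attachment, HCT-116 p53RE-bla cells took up compound for 16 h at 37 C; the reporter was read with B/G FRET substrate (2 h RT), and viability then via CellTiter-Glo ATP luminescence.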

[10] = p53 small molecule agonists, cell-based qHTS assay (AID 1963582; active = well fitted activation curve with a large enough effect in the signal ratio in the repeat runs, not every such curve was filed as active; the % refers to the signal ratio)
Outline: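 In this cell-based concentration-response screen, a p53 response element drives beta-lactamase; cells received DMSO-borne compounds after 5 h culture and were incubated a further 16 h before FRET substrate development.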

[11] = biological target: 5-hydroxytryptamine receptor 2A (Homo sapiens) (UniProt P28223); experiment: 5-hydroxytryptamine receptor 2A (HTR2A) small molecule antagonists, cell-based qHTS assay (AID 1963586); note: nearly all actives have a fitted effect of over 45% in size
Chain of 5-hydroxytryptamine receptor 2A (Homo sapiens) (P28223 whole entry, looked up): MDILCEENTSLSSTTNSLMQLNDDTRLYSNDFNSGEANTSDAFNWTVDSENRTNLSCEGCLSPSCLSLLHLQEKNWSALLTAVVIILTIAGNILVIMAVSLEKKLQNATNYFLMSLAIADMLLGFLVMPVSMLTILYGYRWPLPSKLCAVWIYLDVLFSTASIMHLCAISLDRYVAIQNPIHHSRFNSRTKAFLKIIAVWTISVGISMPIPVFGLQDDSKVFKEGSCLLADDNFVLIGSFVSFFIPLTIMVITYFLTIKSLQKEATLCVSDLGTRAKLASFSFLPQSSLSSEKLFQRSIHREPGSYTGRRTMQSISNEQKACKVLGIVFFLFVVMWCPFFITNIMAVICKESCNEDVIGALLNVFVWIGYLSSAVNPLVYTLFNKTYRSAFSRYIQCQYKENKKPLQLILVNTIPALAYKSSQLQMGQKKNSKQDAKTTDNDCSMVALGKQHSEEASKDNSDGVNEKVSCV
Outline: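 Antagonist-mode intracellular calcium assay: DOI (4 nM) added after 5 min compound pre-incubation at room temperature to dye-loaded HTR2A-CHO cells. Fluorescence followed for 3 min, sampled every second.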

[12] = biological target: 5-hydroxytryptamine receptor 2A (Homo sapiens) (UniProt P28223); experiment: 5-hydroxytryptamine receptor 2A (HTR2A) small molecule agonists, cell-based qHTS assay (AID 1963587); note: nearly all actives have a fitted effect of over 30% in size
Outline: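 HTR2A-CHO cells, plated 18 h at 37 C/5% CO2, dye-loaded 1 h at 37 C; compounds in DMSO added by pin tool (agonist mode). Intracellular calcium flux read as kinetic fluorescence on FDSS over 2 min at 1 s intervals.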

[13] = biological target: Muscarinic acetylcholine receptor M1 (Homo sapiens) (UniProt P11229); experiment: Cholinergic receptor muscarinic 1 (CHRM1) small molecule antagonists, cell-based qHTS assay (AID 1963588); note: nearly all actives have a fitted effect of over 40% in size; note: potency is the fitted concentration of half-maximal effect
Chain of Muscarinic acetylcholine receptor M1 (Homo sapiens) (P11229 whole entry, looked up): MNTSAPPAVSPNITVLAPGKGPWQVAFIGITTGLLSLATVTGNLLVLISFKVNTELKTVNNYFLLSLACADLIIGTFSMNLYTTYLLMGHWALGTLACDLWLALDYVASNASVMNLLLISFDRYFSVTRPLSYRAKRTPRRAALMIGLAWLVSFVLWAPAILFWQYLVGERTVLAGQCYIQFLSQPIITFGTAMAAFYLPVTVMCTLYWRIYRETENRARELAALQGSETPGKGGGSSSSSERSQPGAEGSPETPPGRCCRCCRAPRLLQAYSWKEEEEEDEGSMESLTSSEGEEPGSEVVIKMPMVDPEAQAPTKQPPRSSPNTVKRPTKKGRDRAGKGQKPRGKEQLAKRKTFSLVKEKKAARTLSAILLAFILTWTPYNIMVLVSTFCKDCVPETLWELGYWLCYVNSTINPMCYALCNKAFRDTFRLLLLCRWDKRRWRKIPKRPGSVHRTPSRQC
Outline: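 CHRM1-CHO calcium-flux assay, antagonist mode. Cells were seeded 18 h, dye-loaded 1 h at 37 C and given compound for 5 min at RT, then acetylcholine was added at 50nM. FDSS fluorescence was read 3 min; 15 concentrations, three runs.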

[14] = biological target: Muscarinic acetylcholine receptor M1 (Homo sapiens) (UniProt P11229); experiment: Cholinergic receptor muscarinic 1 (CHRM1) small molecule agonists, cell-based qHTS assay (AID 1963589); note: nearly all actives have a fitted effect of over 35% in size
Outline: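 Measures agonist-induced intracellular calcium rise. Stable human CHRM1 CHO line, 1 h dye load at 37 C, compounds from DMSO, kinetic fluorescence read.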

[15] = cAMP Responsive Elements (CRE) small molecule antagonists, cell-based qHTS assay (AID 1963591; active = well fitted inhibition curve with a large enough effect in the signal ratio in the repeat runs, not every such curve was filed as active; the % refers to the signal ratio; note: potency is the fitted concentration of half-maximal effect)
Outline: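 HEK293T cells carrying a CRE-driven beta-lactamase reporter receive compound and NKH477 (0.25 uM final) for 3 h. Fluorescence from LiveBLAzer B/G FRET substrate is read after 2 h at room temperature.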

[16] = biological target: Beta-2 adrenergic receptor (Homo sapiens) (UniProt P07550); experiment: Adrenergic beta2 receptor (ADRB2) small molecule antagonists, cell-based qHTS assay (AID 1963592); note: series mostly up to about 92 µM; nearly all actives have a fitted effect of over 50% in size
Chain of Beta-2 adrenergic receptor (Homo sapiens) (P07550 whole entry, looked up): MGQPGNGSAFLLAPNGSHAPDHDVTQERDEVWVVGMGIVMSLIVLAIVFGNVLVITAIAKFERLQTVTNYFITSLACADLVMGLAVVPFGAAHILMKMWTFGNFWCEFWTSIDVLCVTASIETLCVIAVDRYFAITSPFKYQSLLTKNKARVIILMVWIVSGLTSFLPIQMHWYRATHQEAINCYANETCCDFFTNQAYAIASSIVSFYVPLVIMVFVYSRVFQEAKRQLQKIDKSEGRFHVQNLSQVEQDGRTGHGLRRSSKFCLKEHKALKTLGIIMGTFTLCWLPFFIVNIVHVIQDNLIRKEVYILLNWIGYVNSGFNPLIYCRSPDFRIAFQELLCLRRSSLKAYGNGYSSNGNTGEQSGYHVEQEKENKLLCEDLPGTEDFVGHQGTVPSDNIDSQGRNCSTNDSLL
Outline: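 Cells (CHO, stable ADRB2 overexpression) incubated 18-20hr at 37C; compounds added from DMSO; agonist mix (1nM isoproterenol, 100uM IBMX, 25uM Ro-20-1724) added; 0.5hr RT; d2-cAMP and anti-cAMP-cryptate added; 1hr RT; 665/615 nm read.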

[17] = biological target: D(2) dopamine receptor (Homo sapiens) (UniProt P14416); experiment: Dopamine D2 receptor (DRD2) small molecule agonists, cell-based qHTS assay (AID 1963594); note: nearly all actives have a fitted effect of over 35% in size
Chain of D(2) dopamine receptor (Homo sapiens) (P14416 whole entry, looked up): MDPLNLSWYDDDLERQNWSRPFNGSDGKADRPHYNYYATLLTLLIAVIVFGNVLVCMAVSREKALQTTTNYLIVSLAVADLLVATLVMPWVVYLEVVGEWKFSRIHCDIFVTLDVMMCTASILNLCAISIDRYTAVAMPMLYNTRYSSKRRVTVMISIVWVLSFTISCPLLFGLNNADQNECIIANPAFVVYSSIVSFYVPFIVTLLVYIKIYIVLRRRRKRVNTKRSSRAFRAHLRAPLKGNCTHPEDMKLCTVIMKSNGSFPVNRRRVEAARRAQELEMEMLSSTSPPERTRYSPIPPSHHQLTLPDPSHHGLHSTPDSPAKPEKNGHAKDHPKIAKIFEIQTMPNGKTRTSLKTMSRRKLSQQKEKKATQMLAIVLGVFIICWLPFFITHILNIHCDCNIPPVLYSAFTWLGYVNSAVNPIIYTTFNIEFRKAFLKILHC
Outline: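 HEK293 cells stably expressing DRD2 were cultured 24 h at 37 C, then given Ro20-1724 (0.1 mM final) and compounds for 10 min at room temperature. NKH477 (200nM) was then added for 30 min. cAMP was read by HTRF.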

[18] = biological target: D(2) dopamine receptor (Homo sapiens) (UniProt P14416); experiment: Dopamine D2 receptor (DRD2) small molecule antagonists, cell-based qHTS assay (AID 1963595; active = well fitted inhibition curve with a large enough effect in the signal ratio in the repeat runs, with a control signal flat; the % refers to the signal ratio)
Outline: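 Antagonist mode in DRD2-HEK293 cells: after compound addition with 0.1 mM Ro20-1724, cells received quinpirole (12 nM) and NKH477 (200 nM) for 30 min at room temperature; HTRF cAMP read after 1 h detection.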

[19] = p53 small molecule agonists, cell-based qHTS assay with rat liver microsomes: qHTS cell viability counter screen (AID 1963580); note: nearly all actives have a fitted effect of over 45% in size; note: potency is the fitted concentration of half-maximal effect
Outline: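 In HCT-116 cells carrying a p53 response element-bla reporter, compounds were metabolically activated in situ by rat liver microsomes with NADPH over 16 h. Cell ATP content then served as the cytotoxicity measure.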

[20] = cAMP Responsive Elements (CRE) small molecule agonists, cell-based qHTS assay (AID 1963590)
Outline: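 A CRE-responsive beta-lactamase reporter in HEK 293T cells was used. Treatment ran 3 h at 37 C; detection used LiveBLAzer B/G FRET substrate for 2 h at room temperature.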

Measured: Potency

COc1cnc(OC)n2nc(NS(=O)(=O)c3c(OCC(F)F)cccc3C(F)(F)F)nc12
not listed: [19] | [20]
inactive: all other assays above

O=C(CCl)C(Cl)Cl
active: [1] 19.5 µM | [2] 7.77 µM | [19] 13 µM | [15] 21.9 µM
not listed: [8] | [10] | [20]
inactive: all other assays above

COC(N)=O
not listed: [9] | [12] | [15] | [18] | [19] | [20]
inactive: all other assays above

CCN(CC)C(=O)N[C@@H]1C=C2c3cccc4[nH]cc(c34)C[C@@H]2N(C)C1
not listed: [8] | [11] | [12] | [13] | [14] | [16] | [17]
inactive: all other assays above

CC(CC(C(N)=O)(c1ccccc1)c1ccccc1)N(C)C (centres undefined)
active: [13] 0.0082 µM
not listed: [8] | [9]
inactive: all other assays above

O=c1oc2ccccc2c(O)c1C1CCCc2ccccc21 (centres undefined)
not listed: [9] | [11] | [16] | [19]
inactive: all other assays above

CC(=O)c1ccc(-c2ccccc2)cc1
not listed: [8] | [11]
inactive: all other assays above

Clc1cccc(N2CCNCC2)c1
not listed: [11] | [12] | [13] | [16] | [19]
inactive: all other assays above
